The results in this text go back to PubChem BioAssay AID1851 (National Center for Advancing Translational Sciences (NCATS), 2009).

For orientation: AC50 means the midpoint of the concentration-response curve, whichever way the signal moves.

Values joined by “and” are separate entries in the source; they are usually repeats but may differ in a detail not shown here. Equal entries are not always repeated. About 4,000 (25%) of roughly 16,000 compounds were called active. Inconclusive results (about 26%) are left out. Calls come from the whole dose curve; as a rule, active = well fitted curve in the direction sought with a large enough effect; inconclusive = small, poorly fitted or top-dose-only effect, or effect the other way; inactive = no such curve, though single readings can be large or run the other way. Only a sample is shown. Some compounds were tested as several samples or in several runs, with calls that do not always agree.
% is set by controls: 0 for no effect and ±100 for the full control effect.

The target of this assay is Cytochrome P450 2C9 (Homo sapiens) (UniProt P11712). Nature of the assay: Cytochrome panel assay with activity outcomes. The following applies: recombinant CYP, pro-luciferin dealkylation, luminescence, p450-cyp2c9; series mostly up to 57.1 µM; activity, negative = inhibition: at the top concentration.
Cytochrome P450 2C9 (Homo sapiens), sequence (P11712 whole entry, looked up): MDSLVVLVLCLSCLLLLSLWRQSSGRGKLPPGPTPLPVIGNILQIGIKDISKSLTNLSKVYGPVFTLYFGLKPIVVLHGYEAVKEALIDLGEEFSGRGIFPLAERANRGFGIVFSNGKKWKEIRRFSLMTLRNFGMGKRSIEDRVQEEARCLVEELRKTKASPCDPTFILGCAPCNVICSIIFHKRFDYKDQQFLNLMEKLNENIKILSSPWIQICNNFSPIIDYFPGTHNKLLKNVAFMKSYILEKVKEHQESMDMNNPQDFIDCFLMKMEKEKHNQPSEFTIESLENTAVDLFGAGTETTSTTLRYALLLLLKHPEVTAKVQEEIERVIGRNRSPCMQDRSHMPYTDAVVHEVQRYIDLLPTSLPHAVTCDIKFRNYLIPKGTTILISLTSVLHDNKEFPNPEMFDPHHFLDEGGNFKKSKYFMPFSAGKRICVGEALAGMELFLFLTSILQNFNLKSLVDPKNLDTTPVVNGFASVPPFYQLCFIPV
For the compound `Cc1ccc(C)n1N1C(=O)/C(=C\c2ccc(Cl)cc2)SC1=S`, the AC50 is 5.01 µM (active).
In the case of `Cc1cc(OCCNCCO)cc(C)c1Cl`, the “activity, negative = inhibition” value was -7.03% (inactive).
For the compound `Cc1cc2cc3c(cc2nc1SCC(=O)Nc1c(C)cccc1C)CCC3`, the AC50 was 4.47 µM (active).
Same read-out and setting: under `Cc1ccc2nc(SCC(=O)Nc3nnc(SCC(N)=O)s3)[nH]c2c1` stands 11.2 µM (active); under `COc1ccc(O[C@H]2C=C[C@@H](c3ccccc3)O[C@H]2COC(=O)CC/C(C)=N/OCC[C@@H]2C=C[C@H](OC(C)=O)[C@H](COC(C)=O)O2)cc1`, 3.98 µM (active).
With `O=c1c2cnn(-c3ccccc3)c2nnn1/N=C/c1cccnc1`, the “activity, negative = inhibition” value is 11.6% (inactive).
Regarding `O=C1[C@H]2[C@H]3[C@H](O)[C@H](O)C/C(=N/OC[C@@H](O)COCc4ccco4)[C@@H]3CC[C@@H]2C(=O)N1Cc1ccc2c(c1)OCO2`, the activity, negative = inhibition was 3.23% [at 11.4 µM] (inactive).
Turning to `COc1cc(/C=C2/C(=N)N3C=CSC3=NC2=O)ccc1OCCCOc1ccccc1C`, the AC50 was 0.708 µM (active).
On to `O=C(Nc1cc(C(=O)Nc2ccc(S(=O)(=O)O)cc2S(=O)(=O)O)cc(C(=O)Nc2ccc(S(=O)(=O)O)cc2S(=O)(=O)O)c1)Nc1cc(C(=O)Nc2ccc(S(=O)(=O)O)cc2S(=O)(=O)O)cc(C(=O)Nc2ccc(S(=O)(=O)O)cc2S(=O)(=O)O)c1`, for which the concentration at half-maximal activity (AC50) entry was “inactive and 7.94 µM (active)”.
On the same count and under the same terms, under `Cn1c(=O)c(-c2ccc(Cl)cc2)nc2cnc(Nc3ccccc3)nc21` stands “inactive”.
On to `Cc1onc(-c2c(Cl)cccc2Cl)c1C(=O)Nc1ccc2c(c1)OCO2`, for which the AC50 is 1.41 µM (active).
The same measure, in the same setting: under `CCc1noc(N)c1C(=O)Nc1ccc(F)c(Cl)c1` stands 14.1 µM (active); under `O=C(NC(=S)Nc1cccc(Cl)c1N1CCCCC1)c1cccs1`, 3.98 µM (active).
Consider `O=C(O)c1nn(-c2ccccc2-c2n[nH]c(=O)[nH]c2=O)c(=O)[nH]c1=O`, for which the “activity, negative = inhibition” value is -7.45% [at 11.4 µM] (inactive).
Same read-out and setting: under `O[C@@H](c1ccccc1)C1CCN(CCc2ccccc2)CC1` stands -14.1% (inactive); under `O=C1C=C(NCCN2CCOCC2)CC(c2ccccc2)C1` (stereo not given), -16.6% (inactive).
`CCOC(=O)CNC(=O)c1cccnc1`: the “activity, negative = inhibition” value was -16.7% (inactive).
The same measure, in the same setting: under `OC[C@@H]1O[C@H](n2cnc3c(/C=C(\O)c4ccccc4)ncnc32)[C@H](O)[C@@H]1O` stands 0.392% [at 11.4 µM] (inactive).
Still for that read-out and setting: under `c1ncc(-c2ccoc2)c(NC2CC2)n1` stands 5.65% [at 2.29 µM] (inactive); under `Cc1cccc(CNc2cc(-c3ccccc3CN(C)C)ncn2)c1`, -2.61% [at 2.29 µM] (inactive); under `O=C(O)CCNc1ncnc2nc[nH]c12`, 23.7% [at 11.4 µM] (inactive).
Still for that read-out and setting: under `CCOC(=O)N/N=C1/C[C@@H](O)[C@@H](O)[C@@H]2[C@@H]3C(=O)N(CC)C(=O)[C@H]3CC[C@H]12` stands 8.47% [at 11.4 µM] (inactive); under `COCCn1c(=O)c(-c2cccc(Cl)c2)nc2cncnc21`, -28.7% (inactive).
Turning to `Cc1ccc(CS(=O)(=O)CCC(=O)NCCN2CCCC2)cc1`, the “activity, negative = inhibition” value is 9.44% (inactive).
Regarding `Fc1ccc(COc2ccc(Br)cc2CNCc2ccncc2)cc1`, the AC50 was 3.98 µM (active).
Turning to `O=C(O)C1CCCN1C(=O)OCc1ccccc1` (stereo not given), the “activity, negative = inhibition” value is -14.5% (inactive).
With `O=C(Nc1cccc(NC(=O)c2ccccc2[N+](=O)[O-])n1)c1ccccc1[N+](=O)[O-]`, the AC50 was 0.794 µM (active).
With `CC(=O)O[C@]1(C)N=NC2(CCCCC2)O1`, the activity, negative = inhibition was 16.8% [at 11.4 µM] (inactive).
In the case of `COc1ccc(CCN(C)CCC(=O)Nc2c(C)cc(C)cc2C)cc1OC`, the AC50 entry is “inactive”.
In the case of `c1ccc(C2CCC(N3CCC(N4CCCCC4)CC3)CC2)cc1` (stereo not given), the “activity, negative = inhibition” value was -7.45% (inactive).
On the same count and under the same terms, under `CC1=NCC[N@@+]1(CCc1ccccc1)Cc1ccccc1` stands -1.38% [at 11.4 µM] (inactive).
With `CNc1ncnc2c1ncn2[C@@H]1O[C@H](CO)[C@@H](O)[C@@H]1O`, the activity, negative = inhibition was -2.78% [at 25.6 µM] (inactive).
Still for that read-out and setting: under `Cc1noc(C)c1-c1nc(NC2CCNCC2)c2ccccc2n1` stands 13% [at 2.29 µM] (inactive).
Turning to `COc1ccc(NC(=S)N(CCc2nc3cc(C)c(C)cc3[nH]2)Cc2cccnc2)cc1`, the AC50 is 7.94 µM (active).
Regarding `Cc1cnn(-c2cc(N/N=C/c3ccccc3)ncn2)c1`, the “activity, negative = inhibition” value was -16% (inactive).
As for `NC(=O)/C(=N\OC(=O)c1ccco1)c1nc(-c2ccc(Br)cc2)cs1`, the “activity, negative = inhibition” value was 58.2% (inactive).
`CCC/C=C(\CCC)C(NC(=O)OCC(C)C)c1ccc(C(=O)OC)cc1` (stereo not given): the half-maximal activity concentration (AC50) is 3.98 µM (active).
With `O=C(c1sc2ccccc2c1Cl)N(Cc1ccccc1)C1CCS(=O)(=O)C1` (stereo not given), the AC50 is 3.98 µM (active).
Regarding `CC(=O)N(O)CCCCCNC(=O)CCC(=O)N(O)CCCCCNC(=O)CCC(=O)N(O)CCCCCN`, the “activity, negative = inhibition” value is -3.39% [at 25.6 µM] (inactive).
For the compound `COCC(=O)N1CCC2(CC1)CCN(C(=O)Nc1cccc(F)c1)CC2`, the “activity, negative = inhibition” value is -5.51% (inactive).
Same read-out and setting: under `COC(=O)C/C=C\[C@@H](C)[C@@H](/C=N\O[C@@H]1O[C@H](COC(C)=O)[C@H](OC(C)=O)[C@H](OC(C)=O)[C@H]1OC(C)=O)OC` stands -21% [at 11.4 µM] (inactive).
Turning to `Cc1cccc(OCCSCc2nc3ccccc3[nH]2)c1`, the AC50 is 5.01 µM (active).
As to `CCc1cc2c(nc1CC)CCN(CC/C(C)=N/O[C@@H](C)c1cn([C@@H]3COC[C@@H]3O)nn1)C2`, the activity, negative = inhibition is 18.9% [at 11.4 µM] (inactive).
Consider `COc1cc(NC(=O)Cc2c(C(=O)O)[nH]c3ccccc23)cc(OC)c1OC`, for which the AC50 was 12.6 µM (active).
Same read-out and setting: under `CCOC(=O)c1cnc(SCCc2ccccc2)nc1N` stands 11.2 µM (active).
